Screens deposited in PubChem BioAssay by National Center for Advancing Translational Sciences (NCATS).
D1 ag = human D1 receptor agonism | P21728 | HEK293 T-REx D1 cells, calcium flux, agonist mode | activation, % at 2 µM | actives 1% (n = 360,000); in the data active = activation above about 30%; also: 0% is about no effect
Target sequence (P21728 whole entry, looked up): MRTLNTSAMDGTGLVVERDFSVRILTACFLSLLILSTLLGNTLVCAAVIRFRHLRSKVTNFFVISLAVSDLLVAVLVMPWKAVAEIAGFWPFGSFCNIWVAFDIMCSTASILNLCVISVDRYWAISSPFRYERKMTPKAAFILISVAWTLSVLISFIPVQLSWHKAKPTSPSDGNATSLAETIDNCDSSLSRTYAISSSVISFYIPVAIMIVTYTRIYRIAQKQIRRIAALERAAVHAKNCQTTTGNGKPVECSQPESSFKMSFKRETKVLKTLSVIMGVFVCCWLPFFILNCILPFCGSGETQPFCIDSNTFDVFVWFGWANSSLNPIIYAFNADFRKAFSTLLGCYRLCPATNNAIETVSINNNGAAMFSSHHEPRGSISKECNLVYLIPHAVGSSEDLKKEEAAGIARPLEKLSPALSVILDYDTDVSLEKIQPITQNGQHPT
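Agonism was scored from calcium flux recorded over 180 s (1 read/s) after pintool compound addition, following a 10-cycle baseline. Cells were inducible force-coupled HEK293 TREx D1, plated overnight at 30 C and loaded with no-wash calcium dye.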
D1 antagonist = antagonists of human D1 dopamine receptor; P21728; HEK293 TREx D1 cells, calcium flux, dopamine EC80; active compounds read low; activity change, negative = inhibition, % at 10 µM; actives 3.2% (n = 360,000); AID 504652; in the data active = activity change below about -30%; also: % is scaled to controls: 0 for no effect and ±100 for the full control effect
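Kinetic fluorescence of a calcium dye serves as the read-out. D1-expressing Hek293 Trex cells, induced overnight at 30 C, are exposed to compound for 180 s before an EC80 dopamine addition, then read 180 s further.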
D3 antag = D3 dopamine receptor (human) antagonism; D3R cells, DiscoveRx beta-arrestin luminescence, antagonist mode; active compounds read low; actives 2.5% (n = 360,000); max response, negative = inhibition, %; P35462; in the data active = max response below about -50%; inconclusive = no clear call, values can overlap the other calls; also: % is scaled to controls: 0 for no effect and ±100 for the full control effect
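Cells plated overnight at 1500 cells/well, then exposed to library compounds with dopamine controls for 90 minutes at 37 degrees C. DiscoveRx reagent added for 30–60 minutes at room temperature; luminescence read, quantitative HTS format.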
D3 ag = agonists of human D3 dopamine receptor; max activation, %; actives 0.58% (n = 410,000); D3R DiscoveRx beta-arrestin cells, luminescence, 90 min; AID 652048; in the data active = max activation above about 30%; also: 0% is about no effect
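Agonist mode: compounds and dopamine controls were applied to plated cells for 90 min at 37 degrees C after an overnight attachment at 1500 cells/well. Luminescent read-out followed 30 - 60 minutes at room temperature with DiscoveRx detection reagent.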
D1 PAM = potentiators of human D1 dopamine receptor. actives 0.036% (n = 360,000). potentiation, % at 10 µM. HEK293 TREx D1 cells, calcium flux, dopamine EC20 potentiation. P21728. AID 504651; in the data active = potentiation above about 30%; also: 0% is about no effect
* = called active by the depositor; ! = not confirmed by another sample. A selection: hits, their analogues and other compounds. The true share with any hit is near 6%.

Results for NC(=S)N=Nc1c(O)n(CC(=O)Nc2ccccc2)c2ccccc12 ?
D1 ag: 1; D1 antagonist: -16; D3 antag: -19; D3 ag: -6; D1 PAM: -3

How did CN(C)CCNc1ncnc2c1cnn2-c1ccc(Cl)cc1 do in these assays?
D1 ag: 33*; D1 antagonist: 0; D3 antag: -64*; D3 ag: -4

What do the screens show for `COc1ccc(S(=O)(=O)NCC(=O)Nc2ccc3c(c2)OCCO3)cc1OC`?
D1 ag: 6; D1 antagonist: -2; D3 antag: -50*; D3 ag: -3; D1 PAM: 4

What do the screens show for `CCCn1c(SCC(=O)Nc2cc(C)on2)nc2c1c(=O)n(C)c(=O)n2C`?
D3 antag: -51*; D3 ag: -3

What do the screens show for `CCN(CC)C(=O)C1CCCN(C/C=C/c2ccccc2[N+](=O)[O-])C1` (stereo unspecified)?
D1 ag: 5; D1 antagonist: -62*; D3 antag: -12; D3 ag: -8; D1 PAM: -3

What do the screens show for `CC1CCc2c(sc3nnn(Cc4ccc(F)cc4)c(=O)c23)C1` (stereo unspecified)?
D1 ag: 3; D1 antagonist: -45*; D3 ag: -5; D1 PAM: -2

What do the screens show for `COc1ccc(OCC(O)Cn2c(NCCO)nc3c2c(=O)n(C)c(=O)n3C)cc1` (stereo unspecified)?
D1 ag: 0; D1 antagonist: -8; D3 ag: -10; D1 PAM: -1

How did COc1cc2c(cc1OC)C(C(C(=O)N(CCc1ccc(OC)c(OC)c1OC)CCc1ccc(OC)c(OC)c1OC)c1ccccc1)=NCC2 (stereo unspecified) do in these assays?
D3 ag: 1

Results for Cc1cccc(S(=O)(=O)NC(=O)C2(C)CCN2C(=O)c2ccccc2CCc2ccccc2)c1 (stereo unspecified) ?
D3 antag: -22; D3 ag: 1

What do the screens show for `COc1ccc(NS(=O)(=O)c2ccc(NS(=O)(=O)c3ccc4c(c3)OCCO4)cc2)cc1`?
D1 ag: 2; D1 antagonist: 3; D3 ag: -12; D1 PAM: 2

Results for CC(C)CNC(=S)N1CCC(Cc2ccccc2)CC1 ?
D1 ag: 1; D1 antagonist: -36*; D3 antag: 7; D3 ag: 3; D1 PAM: -3

Results for CCOC(=O)c1c(C)sc(-c2c(-c3ccc4c(c3)OCCO4)[nH]c3c2c(=O)[nH]c(=O)n3C)c1O ?
D1 ag: 23; D1 antagonist: 10; D3 ag: 12; D1 PAM: 2

How did CC1(C)CC(=O)/C(=C(/O)CCCN2C(=O)c3ccccc3C2=O)C(=NC(C)(C)C)C1 do in these assays?
D1 ag: -1; D1 antagonist: 9; D3 antag: 3; D3 ag: 6; D1 PAM: -2

How did CCOc1ccc(CCN2C(=O)C(=O)N([C@H](CCCN(C)Cc3ccccc3)CNCc3ccccc3)C[C@@H]2C(C)C)cc1 do in these assays?
D1 ag: 41*; D1 antagonist: -2; D1 PAM: -7

How did O=C(CCCc1ccccc1)Nc1ccccc1[N+](=O)[O-] do in these assays?
D1 ag: 1; D1 antagonist: -3; D3 antag: 25; D3 ag: -1; D1 PAM: 3

How did Cc1noc(C)c1COc1ccccc1C(=O)N(C)Cc1ccc(C(C)(C)C)cc1 do in these assays?
D1 ag: 13; D1 antagonist: -36*; D3 antag: 0; D3 ag: -2; D1 PAM: -11

What do the screens show for `Cc1ccc(NC(=O)NCCN2CCN(c3ccccc3)CC2)cc1Cl`?
D1 ag: 13; D1 antagonist: -16; D3 antag: -71*; D3 ag: -7; D1 PAM: -5

Results for O=[N+]([O-])c1ccc(S(=O)(=O)c2cccc(C(F)(F)F)c2)nc1 ?
D3 antag: -126*; D3 ag: -33

What do the screens show for `CSc1ccc(CN2CCC(C)(Oc3cccc(F)c3)C2)cc1` (stereo unspecified)?
D3 antag: -92*; D3 ag: -22

How did O=C(CN1CCN(C(=O)CCC(=O)N2CCC(c3ccccc3)=N2)CC1)Nc1cccc(F)c1 do in these assays?
D3 antag: -15; D3 ag: 2

How did CN1CCC(=C2c3ccccc3CCc3sccc32)CC1 do in these assays?
D1 ag: 52*; D1 antagonist: -82*; D3 antag: -91*; D3 ag: -80; D1 PAM: -3

How did CCCCc1cc(=O)oc2cc(C)cc(O)c12 do in these assays?
D1 ag: 18; D1 antagonist: -35*; D3 antag: 9; D3 ag: 1; D1 PAM: -9

Results for Cc1ccccc1OCCC(=O)OCC(=O)NC1CC1 ?
D1 ag: 2; D1 antagonist: -1; D3 antag: 17; D3 ag: 3; D1 PAM: -4

What do the screens show for `Cc1ccc(CNC(=O)c2cc(=O)c3cc(C)ccc3o2)cc1`?
D1 ag: 60*!; D1 antagonist: 2; D3 antag: 6; D3 ag: -8; D1 PAM: -10

How did COc1ccc(C(=O)COC(=O)CCNS(=O)(=O)c2ccccc2)c(OC)c1 do in these assays?
D1 ag: 3; D1 antagonist: 4; D3 antag: 7; D3 ag: 3; D1 PAM: 2

What do the screens show for `O=C(CNc1ccccc1Cl)Nc1cc(S(=O)(=O)N2CCOCC2)ccc1Cl`?
D1 ag: 2; D1 antagonist: -33*; D3 antag: -10; D3 ag: 0; D1 PAM: 1

What do the screens show for `CCC(CO)Oc1cc(NC(=O)c2cccc([N+](=O)[O-])c2)c2ncn(C(C)C)c2c1` (stereo unspecified)?
D3 antag: -21; D3 ag: 0

How did CCOc1ccc(CC(=O)C2C(=O)CC(C)(C)CC2=O)cc1OCC do in these assays?
D1 ag: 3; D1 antagonist: 6; D3 antag: 1; D3 ag: 7; D1 PAM: 7

Results for CCOC(=O)C1CCCN(CCC(=O)Nc2ccccc2)C1 (stereo unspecified) ?
D1 ag: -1; D1 antagonist: 3; D3 antag: -8; D3 ag: -13; D1 PAM: -8

Results for O=C(Nc1ccc(C(=O)O)cc1)/C(=C\c1ccc2c(c1)OCO2)NC(=O)c1ccccc1Cl ?
D3 antag: -3; D3 ag: 1

Results for Cc1cc(C)nc(NS(=O)(=O)c2ccc(NC(=O)c3cccc(N4C(=O)CCC4=O)c3)cc2)n1 ?
D1 ag: -1; D1 antagonist: -21; D3 antag: -59*; D3 ag: -8; D1 PAM: -1
